# Laboratory results taken from the supplement of paper PMC4206461.
# Values without a mark were called inactive.
# Test system: Pseudomonas aeruginosa PA14 dppBCDF deletion mutant
# Assay: respiration area under curve with compound as sole nitrogen source, 24 h (OmniLog AUC (arbitrary units)); higher = more respiration / better utilisation as nitrogen source; extreme values may be limits of the assay
# Procedure: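 Biolog Phenotype MicroArray plates PM6-PM8: each di/tripeptide is the sole nitrogen source. Tetrazolium reduction was read in the OmniLog every 15 min for 24 h at 37°C and summarised as area under the respiration curve (arbitrary units). Values below 2000 count as no respiration. Strain is the dipeptide ABC transporter deletion mutant.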
row,Compound,respiration area under curve
1,CC(C)C[C@H](NC(=O)CNC(=O)CN)C(=O)O (plate: PM8),0
2,CC(C)C[C@@H](NC(=O)CNC(=O)CN)C(=O)O (plate: PM8),4.75
